Results as given in PubChem BioAssay AID740 (SRMLSC, 2007).
About 65 (0.07%) of roughly 96,000 compounds were called active. No stated cut-off is given here; in the data, active means inhibition above about 25%; inactive means the rest. Only a selection was taken, and actives are over-represented in it overall.

Test: unspecified inhibition readout at 50 µM (AID 740)
Settings: unspecified screen; active compounds read high

| SMILES | inhibition |
| --- | --- |
| CCOC(=O)C1=C(C)Nc2nc(SC)nn2C1c1ccc(C(=O)OC)cc1 (centres undefined) | 0.25% (inactive) |
| C=CCn1c(-c2cccn(Cc3cccc(Cl)c3)c2=O)n[nH]c1=S | 0.13% (inactive) |
| Cc1cc(=O)n2c(-c3ccccc3C)n[nH]c2n1 | 0.44% (inactive) |
| O=C1CSC(=S)N1Cc1cccnc1 | 28.6% (active) |
| CCSc1nnc([C@H](Cc2ccccc2)NC(=O)OC(C)(C)C)o1 | 26.7% (active) |
| COc1ccccc1NC(=O)c1cc(C(=O)O)ccc1C(=O)O | inactive |
| Cc1ccccc1NC(=S)C1=C(O)c2sccc2N(C)S1(=O)=O | inactive |
| CC(C)c1ccc(C2NC(=O)NC3=C2CCc2ccccc23)cc1 (centres undefined) | 5.37% (inactive) |
| Cc1c(NC(=O)c2ccc(F)cc2)c(=O)n(-c2ccccc2)n1C | inactive |
| COCCn1c(SCC(=O)Nc2cc(C)cc(C)c2)nnc1C(C)C | 1.46% (inactive) |
| CCC1(c2cccc(Cl)c2)NC(=O)N(Cc2cc(C(=O)OC)c(C)o2)C1=O (centres undefined) | inactive |
| O=C(CN(Cc1ccco1)C(=O)c1cc(=O)[nH]c2ccccc12)Nc1ccccc1Br | 0.68% (inactive) |
| CN1CCN(S(=O)(=O)c2ccc(NC(=O)Cc3cccs3)cc2)CC1 | inactive |
| N#Cc1ccc2ccn(CC(=O)NC3CCCCC3)c2c1 | inactive |
| Cc1cc(C)n(S(=O)(=O)Cc2ccccc2)n1 | 0.57% (inactive) |
| COc1ccc(NS(=O)(=O)c2ccc(OC)c(N(C)S(=O)(=O)c3ccc(Cl)cc3)c2)cc1 | 25.8% (active) |
| CC(c1ccco1)N(C(=O)Nc1ccc(Cl)cc1)c1ccccn1 (centres undefined) | inactive |
| CCC(CC)c1nnc(NC(=O)CN2C(=O)C3C4C=CC(C4)C3C2=O)s1 (centres undefined) | inactive |
| O=C(NCc1cccs1)c1ccc(N2CCCCC2)nc1 | 26% (active) |
| CCOC(=O)CSc1nnc(C2CCCCC2)n1C | inactive |
| O=C1CC(C(=O)Nc2ccccc2)C2(CCCC2)O1 (centres undefined) | inactive |
| Cc1ccc2nc(SCC(=O)Nc3c(C)n(C)n(-c4ccccc4)c3=O)[nH]c2c1 | inactive |

| SMILES | inhibition |
| --- | --- |
| O=C(O)CSc1nnc(-c2ccncc2)n1-c1ccc(Cl)cc1 | inactive |
| COc1ccc(OC)c(-n2c(SCC(=O)NCc3ccco3)nnc2-c2c[nH]c3ccccc23)c1 | 0.83% (inactive) |
| Cn1cnnc1SCC(=O)c1ccc2c(c1)CCCC2 | 1.31% (inactive) |
| CC(=O)Nc1cc(C(C)C)c(O)c(C(C)C)c1 | 0.28% (inactive) |
| O=C(CC(c1ccccc1)c1ccccc1)Nc1ccc(Cl)cn1 | inactive |
| COc1ccc(OC)c(C2=NOC(C(=O)Nc3cc(C)nn3-c3ccccc3)C2)c1 (centres undefined) | 48.2% (active) |
| CC(C)(C)OC(=O)NCCc1nnc(SCc2ccc(Cl)cc2Cl)o1 | 4.81% (inactive) |
| NS(=O)(=O)c1ccc(CCNC(=O)C2CCCCN2S(=O)(=O)c2ccccc2)cc1 (centres undefined) | 80.3% (active) |
| Cc1ccccc1C(=O)Nc1ccc2nc3n(c(=O)c2c1)CCC3 | 0.71% (inactive) |
| O=C(COc1ccccc1)Nc1ccc(-c2nnc(-c3ccco3)o2)cc1 | inactive |
| NS(=O)(=O)c1ccc(CCNC(=O)[C@@H]2CCCN2S(=O)(=O)c2ccccc2F)cc1 | 0.35% (inactive) |
| O=C(c1cnn2c(C(F)(F)F)cc(-c3ccccc3)nc12)N1CCC2(CC1)OCCO2 | 1.61% (inactive) |
| Cc1sc2nc3ccc(NCc4ccco4)nn3c(=O)c2c1C | 3.95% (inactive) |
| Cc1cccc(NC(=O)C2CC(=O)OC23CCCCC3)c1 (centres undefined) | 41.1% (active) |
| CCc1nnc(NC(=O)CSc2nnc(CNc3ccc(F)cc3)n2C2CCCCC2)s1 | inactive |
| CCOc1ccc(NC(=O)NCCCN2CCCC2)cc1 | 0.93% (inactive) |
| COc1ccccc1Cn1c(=O)c2ccccc2n2c(Sc3ncnc4sccc34)nnc12 | 65.1% (active) |
| O=C(COc1ccc(Cl)cc1Cl)N1CCN(C/C=C/c2ccccc2)CC1 | 1.2% (inactive) |
| Cn1nc(C(=O)Nc2c(-c3ccccc3)nc3sccn23)c2ccccc2c1=O | 2.2% (inactive) |
| O=C1CCCN1CCCNc1ccc(S(=O)(=O)N2CCCCC2)cn1 | 0.14% (inactive) |
| O=C(NCc1ccco1)c1cc(S(=O)(=O)N2CCOCC2)ccc1Cl | 0.08% (inactive) |
| COc1ccc(-c2cc(C(F)(F)F)nc(SCCC(=O)Nc3cc(C)on3)n2)cc1 | inactive |

| SMILES | inhibition |
| --- | --- |
| COc1ccccc1-c1nnc(Sc2nc([N+](=O)[O-])nn2C)o1 | inactive |
| CC(NC(=O)c1ccc(S(=O)(=O)N(C)C)cc1)c1ccccc1 (centres undefined) | 26.5% (active) |
| O=c1[nH]c2cccnc2n1Cc1ccccc1 | 88.8% (active) |
| O=C(O)c1cccc(COCC(F)(F)C(F)F)c1 | inactive |
| Cc1ccc(NC(=O)C2CCN(S(=O)(=O)c3cccs3)CC2)cc1C | 0.17% (inactive) |
| CC(C)CC(c1nnnn1C(C)(C)C)N1CCN(C2CCCC2)CC1 (centres undefined) | 0.26% (inactive) |
| CCn1c(N2CCN(CC(=O)c3c[nH]c4ccccc34)CC2)nc2c1c(=O)[nH]c(=O)n2C | 0.91% (inactive) |
| COc1ccccc1Cn1c(=O)c2ccccc2n2c(SCc3csc(C)n3)nnc12 | 0.93% (inactive) |
| COc1ccc(C(=O)C(CN2CCCC2)c2ccccc2)cc1 (centres undefined) | 8.35% (inactive) |
| COCc1cc(=O)n2c(-c3ccccc3OC)n[nH]c2n1 | inactive |
| O=C1Cc2ccccc2C(c2ccc(Br)cc2)N1 (centres undefined) | inactive |
| O=C(Nc1ccccc1-c1ccccc1)c1ccc(NC(=O)c2ccco2)cc1 | 61.8% (active) |
| O=C(Nc1ccccc1-c1ccccc1)c1ccco1 | 0.36% (inactive) |
| COCCN1C(=O)C(CC(=O)Nc2ccc(C(=O)O)cc2)SC1=Nc1ccccc1 (centres undefined) | 0.58% (inactive) |
| O=C1NCCCc2c1oc1cc(Br)c(O)c(Br)c21 | 4.63% (inactive) |
| CCCCCn1c(=O)c(C(=O)Nc2c(C)n(C)n(-c3ccccc3)c2=O)c(O)c2ccccc21 | 34.4% (active) |
| Cc1ccc(NC(=O)C2=C(O)c3ccccc3N(C)S2(=O)=O)cc1 | inactive |
| CCOC(=O)/C=C1\SCC(=O)N1CC(=O)NC1CCCCC1 | 0.43% (inactive) |
| COc1ccc(S(=O)(=O)Nc2ccc(C)cc2)cc1N(C)S(=O)(=O)c1ccc(Cl)cc1 | inactive |
| Cc1nc2scc(-c3ccco3)c2c(=O)n1/N=C/N(C)C | 25.3% (active) |
